# Source: article PMC11062922 (Nature Chemical Biology, 2023)
# How the values were obtained:
# Design in all cases: species or system human, MV4-11 + K-562 + COLO205 + SK-N-BE2 + OVCAR-8
# Conditions in all cases: read-out: apparent Kd; compound concentrations:100 nM and 1000 nM (sheet 'Samples'); n = 1
# AKT1 = test system: AKT1
# AKT2 = test system: AKT2
# ATM = test system: ATM
# CIT = test system: CIT
# ERBB3 = test system: ERBB3
# GSK3A = test system: GSK3A
# GSK3B = test system: GSK3B
# LATS1 = test system: LATS1
# MARK2 = test system: MARK2
# MARK3 = test system: MARK3
# MARK4 = test system: MARK4
# PAK4 = test system: PAK4
# PAK6 = test system: PAK6
# PKN1 = test system: PKN1
# PKN3 = test system: PKN3
# PRKACA = test system: PRKACA
# PRKACB = test system: PRKACB
# PRKCD = test system: PRKCD
# PRKCQ = test system: PRKCQ
# PRKG1 = test system: PRKG1
# PRKX = test system: PRKX
# TTN = test system: TTN
# CDC42BPA = test system: CDC42BPA
# CDC42BPG = test system: CDC42BPG
# MAPKAPK2 = test system: MAPKAPK2
# PRKCI = test system: PRKCI
# ROCK2 = test system: ROCK2
# RPS6KA4 = test system: RPS6KA4
structure (smiles),measurement,setting,value
CCn1c(-c2nonc2N)nc2c(C#CC(C)(C)O)ncc(OC[C@@H]3CCCN3)c21.O=C(O)C(F)(F)F [GSK614526A],potency estimated from few doses,AKT1,1.09 µM
same,potency estimated from few doses,AKT2,0.934 µM
same,potency estimated from few doses,ATM,0.303 µM
same,potency estimated from few doses,CIT,0.983 µM
same,potency estimated from few doses,ERBB3,1.81 µM
same,potency estimated from few doses,GSK3A,0.365 µM
same,potency estimated from few doses,GSK3B,0.44 µM
same,potency estimated from few doses,LATS1,0.634 µM
same,potency estimated from few doses,MARK2,0.762 µM
same,potency estimated from few doses,MARK3,0.607 µM
same,potency estimated from few doses,MARK4,1.04 µM
same,potency estimated from few doses,PAK4,0.0667 µM
same,potency estimated from few doses,PAK6,0.821 µM
same,potency estimated from few doses,PKN1,0.215 µM
same,potency estimated from few doses,PKN3,0.15 µM
same,potency estimated from few doses,PRKACA,0.144 µM
same,potency estimated from few doses,PRKACB,0.51 µM
same,potency estimated from few doses,PRKCD,2.14 µM
same,potency estimated from few doses,PRKCQ,1.17 µM
same,potency estimated from few doses,PRKG1,0.0699 µM
same,potency estimated from few doses,PRKX,0.00138 µM
same,potency estimated from few doses,TTN,0.544 µM
CCn1c(-c2nonc2N)nc2c(C#CC(C)(C)O)ncc(OCCCCN)c21.CCn1c(-c2nonc2N)nc2c(C#CC(C)(C)O)ncc(OCCCCN)c21.O=C(O)C(F)(F)F.O=C(O)C(F)(F)F [GSK507274A],potency estimated from few doses,AKT2,1.44 µM
same,potency estimated from few doses,CDC42BPA,2.2 µM
same,potency estimated from few doses,CDC42BPG,1.8 µM
same,potency estimated from few doses,CIT,0.554 µM
same,potency estimated from few doses,GSK3A,0.328 µM
same,potency estimated from few doses,GSK3B,0.488 µM
same,potency estimated from few doses,LATS1,0.0839 µM
same,potency estimated from few doses,MAPKAPK2,1.37 µM
same,potency estimated from few doses,MARK2,0.44 µM
same,potency estimated from few doses,MARK3,0.178 µM
same,potency estimated from few doses,MARK4,0.629 µM
same,potency estimated from few doses,PAK4,0.0309 µM
same,potency estimated from few doses,PAK6,0.0993 µM
same,potency estimated from few doses,PKN1,0.191 µM
same,potency estimated from few doses,PKN3,0.013 µM
same,potency estimated from few doses,PRKACA,0.787 µM
same,potency estimated from few doses,PRKACB,0.965 µM
same,potency estimated from few doses,PRKCD,1.45 µM
same,potency estimated from few doses,PRKCI,1.89 µM
same,potency estimated from few doses,PRKG1,1.07 µM
same,potency estimated from few doses,PRKX,0.0541 µM
same,potency estimated from few doses,ROCK2,0.446 µM
same,potency estimated from few doses,RPS6KA4,0.749 µM
